In PubChem BioAssay (Tox21):
Records with an inconclusive call do not appear. Calls of active or inactive are those of the source. Calls come from the whole dose curve; as a rule, active = well fitted curve in the direction sought with a large enough effect in the repeat runs; inconclusive = weak or mixed curves; inactive = no such curve, though single readings can be large; an effect the other way counts as inactive or inconclusive.

What was measured:
[1] = A CellTox Green Cytotoxicity Assay to monitor cytotoxicity in HEK293 cells - 8 hour (AID 1224884); note: nearly all actives have a fitted effect of over 35% in size
Method in brief: (§1)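 Each value comes from one timepoint of a single continuous run in which HEK293 cells with CellTox Green were exposed to compound for up to 40 h at 37 C, dye fluorescence rising with cell death.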

[2] = qHTS RealTime-Glo MT Cell Viability Assay in HepG2 cells - 16 hour (AID 1224885); note: nearly all actives have a fitted effect of over 50% in size
Method in brief: (§2)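 Cell number in HepG2 cultures estimated from NanoLuc luminescence generated by metabolic reduction of a prosubstrate by living cells. The homogeneous, nonlytic format allowed repeated reads at 0, 8, 16, 24, 32 and 40 h of compound exposure.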

[3] = qHTS RealTime-Glo MT Cell Viability Assay in HEK293 cells - 24 hour (AID 1224886); note: top concentration of the series differs between compounds; nearly all actives have a fitted effect of over 50% in size
Method in brief: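 Homogeneous bioluminescent viability format in HEK293 cells (600 cells/well). Following 5 h at 37 C/5% CO2, 23 nL compound was pintooled; the signal was measured repeatedly during 40 h incubation.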

[4] = A CellTox Green Cytotoxicity Assay to monitor cytotoxicity in HEK293 cells - 16 hour (AID 1224888); note: nearly all actives have a fitted effect of over 35% in size
Method in brief: as §1

[5] = qHTS RealTime-Glo MT Cell Viability Assay in HepG2 cells - 0 hour (AID 1224889); note: nearly all actives have a fitted effect of over 50% in size
Method in brief: as §2

[6] = A CellTox Green Cytotoxicity Assay to monitor cytotoxicity in HepG2 cells - 8 hour (AID 1224890); note: nearly all actives have a fitted effect of over 45% in size
Method in brief: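 Continuous culture of HepG2 cells with a membrane-impermeant DNA dye; rising fluorescence marks dead cells. Compound exposure lasted up to 40 h at 37 C, with reads every 8 h from 0 h.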

[7] = qHTS assay to identify small molecule antagonists of the estrogen receptor alpha (ER-alpha) signaling pathway using the BG1 cell line in the presence of 0.1 nM 17-beta-estradiol - cell viability counter screen (AID 1259241); note: nearly all actives have a fitted effect of over 40% in size
Method in brief: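 Live-cell protease activity (CellTiter-Fluor fluorescence, 30 min) was read in the same wells after VM7Luc4E2 cells had been exposed to compounds with 0.1 nM 17beta-estradiol for 22 hr at 37C.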

[8] = qHTS assay to identify small molecule antagonists of the androgen receptor (AR) signaling pathway using the MDA cell line in the presence of 0.5 nM R1881 - cell viability counter screen (AID 1259242); note: nearly all actives have a fitted effect of over 45% in size
Method in brief: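 Fluorescence from CellTiter-Fluor, which reports protease activity of live cells, was read 30 min after reagent addition to MDA-kb2 cells that had been incubated 16 hr with compound and 0.5 nM R1881.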

[9] = target: Androgen receptor (Homo sapiens) (UniProt P10275); experiment: qHTS assay to identify small molecule antagonists of the androgen receptor (AR) signaling pathway using the MDA cell line in the presence of 0.5 nM R1881 (AID 1259243); note: nearly all actives have a fitted effect of over 50% in size
Androgen receptor (Homo sapiens), sequence (P10275 whole entry, looked up): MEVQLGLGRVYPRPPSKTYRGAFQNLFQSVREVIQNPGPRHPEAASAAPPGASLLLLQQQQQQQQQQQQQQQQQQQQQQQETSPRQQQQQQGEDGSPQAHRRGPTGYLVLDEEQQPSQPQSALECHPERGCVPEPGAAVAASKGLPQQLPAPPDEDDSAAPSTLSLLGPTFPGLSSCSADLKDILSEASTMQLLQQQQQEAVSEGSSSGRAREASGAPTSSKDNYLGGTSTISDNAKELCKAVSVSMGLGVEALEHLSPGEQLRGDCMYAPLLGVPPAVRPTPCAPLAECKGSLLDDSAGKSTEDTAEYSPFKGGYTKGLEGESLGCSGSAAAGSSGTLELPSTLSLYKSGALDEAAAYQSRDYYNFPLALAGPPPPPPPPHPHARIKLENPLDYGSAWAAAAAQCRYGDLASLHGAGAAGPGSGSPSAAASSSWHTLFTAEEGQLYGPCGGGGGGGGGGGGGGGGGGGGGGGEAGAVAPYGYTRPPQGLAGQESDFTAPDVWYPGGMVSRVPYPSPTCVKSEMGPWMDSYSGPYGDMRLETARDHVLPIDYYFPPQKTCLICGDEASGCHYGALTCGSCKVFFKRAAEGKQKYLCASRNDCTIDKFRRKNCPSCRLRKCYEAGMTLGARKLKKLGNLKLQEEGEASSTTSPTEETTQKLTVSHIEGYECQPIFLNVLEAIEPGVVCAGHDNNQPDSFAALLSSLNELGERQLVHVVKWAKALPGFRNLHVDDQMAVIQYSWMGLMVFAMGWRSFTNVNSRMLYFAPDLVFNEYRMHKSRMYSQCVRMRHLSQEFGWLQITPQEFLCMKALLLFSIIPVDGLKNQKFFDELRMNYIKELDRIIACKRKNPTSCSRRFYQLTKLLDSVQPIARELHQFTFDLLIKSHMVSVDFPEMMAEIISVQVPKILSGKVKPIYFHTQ
Method in brief: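 Inhibition of R1881 (0.5 nM final) induced reporter signal was measured in human MDA-kb2 cells; note the MMTV promoter also responds to GR. Exposure lasted 16 hr at 37C.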

Measured: Potency

CCOC(=O)NNc1nncc2ccccc12
inactive: [1] | [2] | [3] | [4] | [5] | [6] | [7] | [8]

O=C(O)c1ccccc1C(c1ccc(O)cc1)c1ccc(O)cc1
inactive: [1] | [2] | [3] | [4] | [5] | [6] | [7] | [8] | [9]

OCCOCCOCCO
inactive: [1] | [2] | [3] | [4] | [5] | [6] | [7] | [8] | [9]

CCCCCCCCC/C=C/CC1CC(=O)OC1=O (stereo not given)
inactive: [1] | [2] | [3] | [4] | [5] | [6] | [7] | [8]

Cc1ccc(N(C)C)cc1
inactive: [1] | [2] | [3] | [4] | [5] | [6] | [7] | [8] | [9]

CCCCCCCCCCCCS
inactive: [1] | [2] | [3] | [4] | [5] | [6] | [7] | [8]

CCc1cccc(C)c1N
inactive: [1] | [2] | [3] | [4] | [5] | [6] | [7] | [8] | [9]
